# Bioassay records deposited in PubChem by The Scripps Research Institute Molecular Screening Center.
# Hits are enriched below; roughly 4.1% of the tested compounds scored in any of these assays.
# hgDAF12 agonist: hgDAF-12 agonism, primary luciferase screen | HEK293 GAL4-hgDAF12 UAS-luciferase reporter, agonist luminescence; normalized to butyrate control | activation, % at 6.8 µM | actives 1.8% (n = 370,000) | AID 687014;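 active = activation above a cutoff set at the mean of all screened compounds plus 3 SD, cut at about 10% in these data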;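 also: 0% = DMSO wells and 100% = sodium butyrate wells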
# ssDAF-12 act: activators of S. stercoralis DAF-12 nuclear receptor | HEK293 ssDAF-12/GRIP1 lit1-tk-luc reporter, luminescence; % of 3 µM dafachronic acid response | activation, % at 6.8 µM | actives 1% (n = 370,000);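 active = activation above the mean over all tested compounds plus 3 SD, cut at about 0.9% in these data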;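 also: 0% = DMSO-only wells and 100% = 3 µM delta7-dafachronic acid wells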
# DAX1 inh-1: inhibitors of DAX1 repression of SF-1 activated StAR promoter. AID 652010. inhibition, % at 6.8 µM. HEK293T StAR-luciferase reporter, SF-1/DAX-1 repression relief. actives 1.1% (n = 370,000);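 active = inhibition above the mean over all tested compounds plus 3 SD, cut at about 3.6% in these data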;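 also: 0% = DAX-1 cells with DMSO and 100% = cells lacking DAX-1 with DMSO; higher inhibition means more luminescence from relief of DAX-1 repression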
# DAX1 inh-2: NR0B1 (DAX1) inhibition; P51843; HEK293 Gal4-DAX1 luciferase reporter, luminescence; inhibition, % at 6.75 µM; actives 0.99% (n = 340,000);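 active = inhibition above the mean over all tested compounds plus 3 SD, cut at about 4.2% in these data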;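 also: 0% = DAX1-transfected cells with DMSO and 100% = empty-vector control cells with DMSO; inhibition shows as a rise in luminescence from relieved DAX1 repression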
# Target sequence (P51843 207-470 limits assumed): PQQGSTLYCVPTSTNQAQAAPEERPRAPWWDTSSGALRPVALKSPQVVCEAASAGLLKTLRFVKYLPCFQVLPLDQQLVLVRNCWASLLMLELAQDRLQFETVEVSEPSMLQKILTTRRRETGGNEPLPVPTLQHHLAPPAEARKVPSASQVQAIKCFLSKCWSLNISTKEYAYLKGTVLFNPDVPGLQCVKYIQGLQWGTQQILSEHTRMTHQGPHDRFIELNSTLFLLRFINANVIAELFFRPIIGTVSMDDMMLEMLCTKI
# hcDAF-12 act: H. contortus DAF-12 activation, primary screen; HEK293 hcDAF-12 lit1-tk-luc reporter, luminescence; 0% DMSO, 100% Δ7-dafachronic acid; actives 1.4% (n = 370,000); AID 652067; activation, % at 6.8 µM;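 active = activation above the mean of all tested compounds plus 3 SD, cut at about 5.5% in these data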;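 also: 100% = response to 3 µM Δ7-dafachronic acid high control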
# Starred values were filed as active, the others as inactive; nt = no result shown.
SMILES,hgDAF12 agonist,ssDAF-12 act,DAX1 inh-1,DAX1 inh-2,hcDAF-12 act
Cc1cccc(Cn2cc(COC(=O)NCCc3c[nH]c4ccccc34)nn2)c1,1,-1,-1,nt,-1
COc1ccc(CN2C(NC(=O)OCc3ccccc3)=NC3=CC(C)(C)n4c(=O)n(-c5ccccc5)c(=O)n4C32)c(OC)c1 (centres undefined),3,-1,0,nt,-1
O=[N+]([O-])c1ccc(/C=N/NC(=S)Nc2ccccc2F)o1,2,-1,-2,2,1
Cc1ccc(NC(=O)CSc2nnc(-c3cccnc3)n2-c2ccc(C)cc2)cc1,-2,-1,0,0,-2
O=C1CS/C(=N\NC(=O)c2ccccc2)N1,0,-1,0,nt,-2
Clc1ccccc1-c1nc2ccccc2[nH]1,8,0,0,1,1
NC(=O)c1sc(=S)n(-c2ccc(Br)cc2)c1N,1,0,-1,1,6.5*
COCCNS(=O)(=O)c1ccc(C2CNC(=O)C2)cc1 (centres undefined),2,-2,1,5.2*,0
COCc1cn(-c2cccc(-c3noc4c3C(=O)N(CC(=O)N3CCOCC3)CC4)c2)nn1,4,0,1,nt,-1
CC1CCc2nn(CC(=O)NCCN3CCCCC3C)cc2C1 (centres undefined),5,-1,1,5.8*,-1
COc1ccccc1-c1cc(C(=O)N2CCN(c3ccc(F)cc3)CC2)no1,2,-1,0,0,-1
O=C1CC(c2ccccc2)Sc2ccccc2N1 (centres undefined),2,0,1,0,3
CN(c1ccc(C(=O)Nc2ccc3c(c2)OCCO3)cc1)S(C)(=O)=O,6,-1,2,1,4
COCC(=O)N(Cc1ccccc1)c1ccccc1C(=O)Nc1cc(OC)ccc1OC,-1,-1,1,nt,-3
O=[N+]([O-])c1ccc(/C=N/Nc2ccc3ccccc3c2)o1,4,0,-2,1,6.4*
O=C(N/N=C/CCc1ccccc1)C1CCCCC1,-2,0,0,1,0
CN(C)c1cccc(/C=C2\CC3(OC(=O)c4ccc(Cl)cc4)CCCN2C3)c1 (centres undefined),1,-1,0,nt,-1
COc1cccc(/C=N/NC(=O)c2ccccc2NC(=O)c2ccco2)c1OC,0,-1,-1,1,0
Clc1ccc(-c2ccc(SCc3ccccn3)nn2)cc1,7,1,1,1,2
CCc1ccc(C(=O)NC(=S)Nc2ccc3c(c2)OCCO3)cc1,12*,0,3,3,3
NC(=O)c1ccc(N=C2C(=O)Nc3ccc([N+](=O)[O-])cc32)cc1,-3,-1,1,5.3*,0
Cc1cc(OCc2cc(C(=O)N(C)C(C)c3ccccn3)no2)cc(C)c1Cl (centres undefined),12*,0,1,1,3
COc1ccc(C2C(C(=O)N3CCN(c4ccccc4Cl)CC3)CC(=O)N2c2ccc(OC)cc2)cc1 (centres undefined),-1,-2,-1,nt,-3
O=C(CSc1nnc(-c2cccnc2)n1-c1ccccc1)Nc1ccccc1,12*,-1,0,-2,-2
CCOc1ccc(/C=C2\CCc3ccccc3C2=O)cc1,7,-1,0,2,0
SMILES,hgDAF12 agonist,ssDAF-12 act,DAX1 inh-1,DAX1 inh-2,hcDAF-12 act
O=C(O)c1ccc(/C=C2\CCCc3c2nc2ccccc2c3C(=O)O)cc1,1,-1,0,0,5
CCn1c(CNC(=O)Cc2ccc(OC)cc2)n[nH]c1=S,0,-2,4.1*,-1,-1
Cn1c(CNC(=O)c2ccc(F)cc2)cc2ccccc21,1,1.0*,-1,4.3*,1
CCCCNCc1cc2ccccc2o1,-5,-1,1,4.5*,1
CC(=O)N1CCC(=NNC(=O)c2cc3ccccc3cc2O)CC1,1,-2,0,1,0
COc1ccc(CSc2nnc(SCC(=O)Nc3ccc(S(N)(=O)=O)cc3)s2)cc1,1,-1,0,nt,-3
CC1CC(Nc2ccccc2N)=CC(=O)O1 (centres undefined),10,0,2,3,5.8*
O=C(NCc1cccnc1)c1cc(-c2cccs2)on1,12*,-1,-1,2,1
C#CCN1CC(N(C)CCOC(=O)CSc2ccccc2)CS1(=O)=O (centres undefined),5,-1,-1,nt,-1
Cn1c(O)c(N=Nc2ccc(F)cc2)c2ccccc21,2,0,0,-1,5.6*
COc1ccc(-c2csc(Nc3ccc(C)cn3)n2)cc1,12*,-1,1,1,1
CC(C)CN1C(=O)[C@]2(CC(=O)N(C)C2c2ccccc2)c2cc(-n3cc(CN(C)C)nn3)ccc21 (some centres undefined),-1,-1,1,nt,0
O=C(N/N=C/c1ccc2c(c1)OCO2)c1ccc2c(c1)OCO2,5,0,4.0*,1,4
C/C(=N\Nc1nccnc1Cl)c1ccc(O)c(C)c1,12*,0,2,-1,4
O=C(Nc1nnc(C2CC2)s1)c1cccs1,5,0,3.8*,0,1
Cc1ccc(OCCC(=O)OCC(=O)Nc2ccc(C)c(S(=O)(=O)N3CCOCC3)c2)cc1,1,-1,3.7*,0,0
CC(C)C(=O)NC(=S)Nc1sc2c(c1C(N)=O)CCCC2,11*,0,1,0,0
Cc1ccc(C(=O)NNC(=O)C2CSC3(C)CCC(=O)N23)cc1 (centres undefined),0,0,0,1,-2
O=C(Cc1ccccc1)Nc1ccc(CN2CCOCC2)cc1,5,0,2,2,1
CN(C(=O)COC(=O)CSc1ccc([N+](=O)[O-])cc1)C1CCS(=O)(=O)C1 (centres undefined),-1,1.5*,-1,0,0
Cc1nc(SCc2ccccc2)nc2c1CCC2,11*,0,3,2,0
O=C(N[C@H](C(=O)N1CCC[C@H]1C(=O)NC1CCCC1)c1ccccc1)C1CCCC1,-1,-1,0,nt,-1
Nc1ccc(O)c(-c2nc3ccccc3s2)c1,7,1.2*,2,1,4
CN(C)CCOC(=O)C12CC3(C)CC(C)(CC(C)(C3)C1)C2,0,-1,1,2,-1
O=C(O)Cn1cc(/C=C/[N+](=O)[O-])c2ccccc21,3,0.9*,1,-1,4
